Assay results as given in PubChem BioAssay AID2557 (NMMLSC, 2010).
Among all 330,000 compounds or so, about 650 (0.2%) were called active. Cut-off read from the data, not from the text of the source: active = inhibition above about 50%; inactive = the rest. The list comes from a sample in which actives are over-represented; it also holds similar structures and randomly drawn compounds.

Each compound was assayed against Integrin alpha-4 (Homo sapiens) (UniProt P13612) (assay: VLA-4 integrin binding inhibitors – MLPCN library, flow cytometry, VLA-4 expressing cells, VLA-4 allosteric modulator project, primary screen (AID 2557)). Details: ligand binding flow cytometry, hits give high values, about 7 µM as worked out from the volumes in the protocol.
Sequence of Integrin alpha-4 (Homo sapiens) (P13612 whole entry, looked up): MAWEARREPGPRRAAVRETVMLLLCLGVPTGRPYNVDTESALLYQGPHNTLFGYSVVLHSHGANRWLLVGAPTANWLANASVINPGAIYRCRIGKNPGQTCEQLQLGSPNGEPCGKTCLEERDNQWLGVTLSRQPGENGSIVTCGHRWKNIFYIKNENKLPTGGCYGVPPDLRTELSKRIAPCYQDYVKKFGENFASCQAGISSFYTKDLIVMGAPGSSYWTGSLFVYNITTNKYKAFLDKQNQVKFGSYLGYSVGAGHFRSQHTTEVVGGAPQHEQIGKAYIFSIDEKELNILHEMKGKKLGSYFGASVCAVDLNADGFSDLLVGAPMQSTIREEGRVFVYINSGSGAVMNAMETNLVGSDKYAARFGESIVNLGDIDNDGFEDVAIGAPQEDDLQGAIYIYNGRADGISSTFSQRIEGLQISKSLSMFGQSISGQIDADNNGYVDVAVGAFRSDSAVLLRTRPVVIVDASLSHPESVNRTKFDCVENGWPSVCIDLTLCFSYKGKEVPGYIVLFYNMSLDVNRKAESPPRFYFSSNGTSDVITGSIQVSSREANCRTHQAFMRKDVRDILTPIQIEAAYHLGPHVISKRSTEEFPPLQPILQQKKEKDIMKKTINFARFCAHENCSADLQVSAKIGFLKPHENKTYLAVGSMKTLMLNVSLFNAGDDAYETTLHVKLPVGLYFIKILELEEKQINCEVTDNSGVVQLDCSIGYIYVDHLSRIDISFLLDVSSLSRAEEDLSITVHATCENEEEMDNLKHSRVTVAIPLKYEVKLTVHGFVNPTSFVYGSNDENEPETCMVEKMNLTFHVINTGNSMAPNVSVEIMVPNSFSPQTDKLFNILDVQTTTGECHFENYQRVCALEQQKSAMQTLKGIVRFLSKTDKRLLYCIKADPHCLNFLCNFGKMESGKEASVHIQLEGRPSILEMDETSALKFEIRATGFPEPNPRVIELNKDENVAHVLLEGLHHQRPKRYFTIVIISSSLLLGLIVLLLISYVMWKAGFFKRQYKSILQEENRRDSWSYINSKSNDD

Structure (SMILES)	inhibition
CC(=O)NCC(=O)N(C)C(C(=O)Nc1ccc2c(c1)OCCO2)c1ccccc1 (configuration not stated)	14.2% (inactive)
O=C(COC(=O)c1ccccc1O)NCc1ccco1	-3.83% (inactive)
Brc1cc(Br)c(Oc2cc(Br)c(Br)cc2Br)cc1Br	11.2% (inactive)
Cn1c(=NC(=O)c2ccc3c(c2)OCCO3)sc2cc(S(C)(=O)=O)ccc21	4.69% (inactive)
C=CCSc1nnc2c(n1)-c1cccc3cccc-2c13	-4.2% (inactive)
CC1O[C@@H](OC2C(O)C(C)O[C@H](OC(=O)[C@]34CCC(C)(C)C[C@H]3C3=CCC5[C@@]6(C)CC(O)C(O[C@@H]7OC(CO)C(O)[C@@H](O)[C@@H]7O)[C@@](C)(C(=O)O)C6CC[C@@]5(C)[C@]3(CO)CC4)C2O[C@H]2OC(C)[C@@H](O[C@@H]3OCC(O[C@@H]4OC(CO)C(O)[C@H](O)C4O)[C@@H](O)[C@@H]3O)[C@H](O)C2O)C(O)C(O)C1O (some centres not stated)	-0.38% (inactive)
COc1cccc(C2=CC(=O)C[C@H](c3ccc(F)cc3)C2)c1OC	0% (inactive)
O=C(O)CSCC(=O)Nc1ccc(C(F)(F)F)cc1	4.49% (inactive)
COCCNC(=O)Cn1cc2c(n1)CCCCC2	54.5% (active)
O=C(Cn1cc2c(n1)CCCCC2)NCCN1CCOCC1	-8.14% (inactive)
Cc1cccc(CN2CCC(n3nccc3NC(=O)c3ccccc3C)CC2)n1	-1.23% (inactive)
CCc1c(O)nc(SCC(=O)Nc2ccccc2)n(C(C)CC)c1=O (configuration not stated)	9.62% (inactive)
CC(C)Cn1cnc2c1c(=O)n(CC(O)c1ccccc1)c(=O)n2CC(C)C (configuration not stated)	-0.03% (inactive)
O=C(Nn1c(-c2ccccc2)nc2ccccc2c1=O)c1ccc([N+](=O)[O-])cc1	52% (active)
O=C(Nc1ccccc1Cl)NC1(C(=O)N2CCOCC2)CCCCC1	10.7% (inactive)
Cc1c(CN2CCC(CO)(CCOc3ccccc3)CC2)[nH]c2ccc(Cl)cc12	54.3% (active)
Cc1c(C=O)c2ccccn2c1C(=O)c1ccncc1	11.9% (inactive)
O=C(NC(=S)Nc1ccccc1C(=O)O)c1ccc(-c2ccc(Br)cc2)o1	-8.29% (inactive)
CN1CCN(CC(=O)Nc2cccc([N+](=O)[O-])c2)CC1	-3.14% (inactive)
Cn1cnc2c1c(=O)n(Cc1ccccc1C#N)c(=O)n2C	0.49% (inactive)
Cc1nn(CC(=O)Nc2ccc(N(C)C)cc2)c(C)c1[N+](=O)[O-]	-13.4% (inactive)
Cc1ccc(-c2cc(N)on2)cc1	19.5% (inactive)
COc1ccc(C2C(C#N)=C(N)Oc3n[nH]c(C)c32)cc1CN1CCN(c2ccc(F)cc2)CC1 (configuration not stated)	5.55% (inactive)
CCOP(=O)(OCC)C(Nc1ccc([N+](=O)[O-])cc1)c1ccc(Cl)cc1 (configuration not stated)	-0.81% (inactive)
O=C(CN1CCC(NC(=O)Nc2ccccc2)CC1)Nc1cccc([N+](=O)[O-])c1	50.6% (active)
COc1ccccc1NC(=O)c1cc(Cl)nc2ccccc12	7.01% (inactive)

Structure (SMILES)	inhibition
COc1cccc(NC(=O)N2C3CCCC2CC(NC(C)=O)C3)c1 (configuration not stated)	9.9% (inactive)
O=C(Nc1cccc(-c2cccc(Cl)c2)c1)C1CCN(C2CCC2)CC1	3.72% (inactive)
COc1ccccc1N(C(=O)Cn1nnc2ccccc21)C(C(=O)NCc1ccco1)c1ccc(C)o1 (configuration not stated)	14% (inactive)
Cc1ccc(C)c(N2CCN(C(=O)CCc3nc4ccccc4[nH]3)CC2)c1	8.4% (inactive)
CCOC(=O)c1sc(C)c2c1NC(C)(c1cccc3ccccc13)NC2=O (configuration not stated)	-0.92% (inactive)
Cc1cccc(N(CC(O)CN(C)C)S(=O)(=O)c2ccccc2)c1 (configuration not stated)	2.19% (inactive)
O=C(c1cc2ccccc2o1)N1CCN(S(=O)(=O)c2ccc(Cl)s2)CC1	2.54% (inactive)
Cc1nc2ccccc2c(=O)n1NC(=O)c1ccc(Cl)c([N+](=O)[O-])c1	8.96% (inactive)
Cc1cc(C(=O)OCC(=O)Nc2ccc(F)c(F)c2)c(C)o1	49.7% (active)
CC1=C(C(N)=O)C(c2ccc(F)cc2)n2nc(CCCO)nc2N1 (configuration not stated)	-3.48% (inactive)
COC(=O)[C@@H]1C[C@H]2CC[C@H](O)C[C@H]2N1Cc1ccc(N2CCN(C)CC2)cc1	-1.75% (inactive)
S=C(Nc1cccnc1)Nc1ccccn1	52.3% (active)
CC1=C(C/C=C(\C)CCCC(C)CCCC(C)CCCC(C)C)C(=O)c2ccccc2C1=O (configuration not stated)	-3.08% (inactive)
Cc1cc(C)cc(C(=O)NCC(=O)OCC(=O)N2CCCCC2)c1	51.9% (active)
Cc1cccc(NC(=O)NC2(C)CCS(=O)(=O)C2)c1 (configuration not stated)	7.4% (inactive)
COc1ccccc1N1CCN(c2ncnc3sc(C)c(-c4ccccc4)c23)CC1	-10.6% (inactive)
CCNC(=S)NNC(=O)Cc1ccccc1	94.9% (active)
FC(F)Oc1ccccc1NC(=S)Nc1cccc(Cl)c1Cl	21.2% (inactive)
O=C(NCCc1c[nH]c2ccccc12)c1cccc(Br)c1	2.59% (inactive)
N#CCC(=O)NC1CCC(CC2CCC(NC(=O)CC#N)CC2)CC1 (configuration not stated)	-12% (inactive)
CCOC(=O)NC(=O)CSc1nnc(SCCC(=O)O)s1	-3.59% (inactive)
CSc1nc(-c2ccco2)nn1C(=O)CCc1ccccc1	54% (active)
Cc1ccc(S(=O)(=O)N(Cc2ccccc2)c2ccccn2)cc1[N+](=O)[O-]	6.28% (inactive)
CCn1c(/C=N/NC(=O)c2ccc(OC)cc2)nc2ccccc21	-11% (inactive)
Cc1nn(CC(=O)Nc2ccc(C#N)cc2)c(C)c1[N+](=O)[O-]	56.9% (active)
COc1cccc(N2C(=O)CC(N3CCc4ccccc4C3)C2=O)c1 (configuration not stated)	-4.39% (inactive)
